Screening results: PubChem, National Center for Advancing Translational Sciences (NCATS)
Pf growth 96h – P. falciparum growth inhibition at 96 hour, primary screen for plastid delayed-death inhibitors; Potency, µM (series often up to 28.7 µM), inactives show at the highest dose activity change, negative = inhibition, usual class: inhibitors; P. falciparum luciferase reporter growth, 96 h; AID 504834; 320,000 compounds, 6.9% hits; also: potency is read from the fitted curve at half-maximal effect
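P. falciparum expressing integrated firefly luciferase grown in erythrocytes (2% hematocrit, 0.05% parasitemia final) with compounds for 96 hours at 37 C, 5% CO2. Growth inhibition read as loss of luminescence after adding luciferase detection reagent.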
Pf growth 48h – P. falciparum growth inhibition at 48 hours (one generation); 310,000 compounds, 5.9% hits; AID 504832; Potency, µM (highest dose often 28.7 µM), inactives show at the highest dose activity change, negative = inhibition, hits mostly inhibitors; P. falciparum luciferase growth in erythrocytes, 48 h; also: potency is read from the fitted curve at half-maximal effect
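Luciferase-expressing parasites in RBCs, 2% Hct / 0.1% parasitemia final; RPMI 1640 + 0.5% Albumax; 37 C, 5% CO2, one generation; luminescence read-out, lower signal = inhibition.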
HCMV antiviral – human cytomegalovirus inhibition; 410,000 compounds, 4.5% hits; HFF cells, HCMV-luciferase reporter, 72 h; active compounds read low; activity change, negative = inhibition, % at 57.5 µM; in the data active = activity change below about -60%; inconclusive = no clear call, values can overlap the other calls; inactive = above about -39%
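Cell-based, HFFs, 1000 cells/well, 16 h 37C; cpds in DMSO + HCMV-luc, MOI 1 PFU/cell; 72 h 37C; OneGlo luminescence after 5 min RT; norm. to buffer vs Salinomycin 10uM.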
Sm TGR block – S. mansoni TGR enzyme inhibition. Q962Y6. purified TGR, DTNB reduction, TNB absorbance 405 nm. 360,000 compounds, 3% hits. Potency, µM (highest dose often 114 µM), for the others: top-dose activity change, negative = inhibition, most hits filed as inhibitors; also: potency is read from the fitted curve at half-maximal effect; nearly all actives have a fitted effect of over 60% in size
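Kinetic colorimetric format: TGR-catalysed, NADPH-driven DTNB reduction monitored via TNB absorbance. Enzyme dispensed at 20 nM; compound exposure 15 min at room temperature before reaction start.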
FBPA Giardia inh – Giardia lamblia aldolase inhibition. A8B2U2. purified Giardia FBPA. Potency, µM (series often up to 59.6 µM), inactives show at the top dose activity, negative = inhibition, hits mostly inhibitors. 290,000 compounds, 0.71% hits. AID 2451; also: potency is read from the fitted curve at half-maximal effect; nearly all actives have a fitted effect of over 55% in size
Target sequence (A8B2U2 whole entry, looked up): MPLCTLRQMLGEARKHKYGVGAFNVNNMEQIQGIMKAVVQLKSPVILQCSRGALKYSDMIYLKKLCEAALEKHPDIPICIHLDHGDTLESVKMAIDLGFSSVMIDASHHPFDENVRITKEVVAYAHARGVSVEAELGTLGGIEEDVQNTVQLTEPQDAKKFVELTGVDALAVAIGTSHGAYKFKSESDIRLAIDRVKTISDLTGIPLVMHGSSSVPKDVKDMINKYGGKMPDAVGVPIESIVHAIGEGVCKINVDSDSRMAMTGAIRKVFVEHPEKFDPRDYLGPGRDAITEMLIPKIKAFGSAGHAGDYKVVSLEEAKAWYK
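40 nM FBPA preincubated 10 min at RT with compound (up to 57.5 uM final), then substrate plus GAPDH/TPI/NAD/arsenate coupling and diaphorase/resazurin added. Fluorescence read after 20 min at RT, 525/598 nm.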
Starred values were filed as active, the others as inactive; ? = inconclusive; . = not tested or not shown; [ ] = another dose, or the depositor's remark. Only some compounds are listed: those with a hit (about 14% of all), similar ones and a draw of the others. Unless noted, calls follow the shape of the dose curve; as a rule, active = well fitted curve in the direction sought with a large enough effect; inconclusive = small, poorly fitted or top-dose-only effect, or another doubt; inactive = no such curve, though single readings can be large; an effect the other way counts as inactive or inconclusive. % is scaled to controls: 0 for no effect and ±100 for the full control effect.

SMILES | Pf growth 96h | Pf growth 48h | HCMV antiviral | Sm TGR block | FBPA Giardia inh
O=C(NCc1ccccc1)C1=C[C@H](c2ccc3c(c2)OCO3)C[C@H](OCCCCO)O1 | -25% | -17% | 3 | ? | ?
CC(C)(C)c1ccc(-c2cn(-c3ccc(Br)cc3)c3[n+]2CCCS3)cc1 | ? | 2.6µM* | -98* | 3% | 0%
COc1ccc(CCN(C)Cc2ccc(F)cc2F)cc1OC | 28% | . | -21 | 0% | -24%
Cc1noc(C)c1COC(=O)CCCc1c[nH]c2ccccc12 | ? | 12µM* | 106 | -16% | -12%
Cc1cc(C)nc(Sc2ncnc3sc4c(c23)CCC4)n1 | -9% | -14% | -71* | -12% | -1%
CCn1nc(C)c(CN2CCC(n3nccc3NC(=O)Cc3ccccc3)CC2)c1C | 12µM* | -10% | ? | -9% | .
Cc1ccc(-c2onc3ccc(C4(C)OCCO4)cc23)cc1 | . | 9% | -4 | -10% | 0%
COc1cc(NC(=O)CN2C(=O)C(=O)N(C3CCCC3)C2=O)cc(OC)c1 | -17% | 5% | -99* | 2% | .
Cc1cc(NC(=O)COc2ccc3ccccc3c2)no1 | ? | 11% | 46 | -2% | 11%
CC(=O)C(Sc1nccc(-c2cccs2)n1)C(C)=O | 183% | 89% | 41 | -15% | 18µM*
Cc1nn(CC(=O)NC2C(=O)N3C(C(=O)O)=C(CSc4nnnn4C)CSC23)cc1Br (stereo not drawn) | 42% | -27% | 2 | 20µM* | ?
COC(=O)Cn1c(=O)c2c(nc3n2CCN3c2ccc(F)cc2)n(C)c1=O | . | . | 9 | -7% | .
C=CCNC(=O)C1CC2Cn3c(nc4ccccc43)C2N1C (stereo not drawn) | 17% | -2% | 24 | ? | -2%
COc1ccc(CN2CCCC(C(=O)c3cccc(OC(C)C)c3)C2)cc1Cn1cccn1 (stereo not drawn) | -30% | 9.3µM* | 2 | -10% | 5%
Cn1c(=O)c(C(=O)COC(=O)c2cc(-c3ccccc3)nc3ccccc23)c(N)n(Cc2ccccc2)c1=O | ? | ? | . | -13% | -21%
CCCc1n[nH]c2c1/C(=N/O)CC(c1ccccc1)C2 (stereo not drawn) | ? | ? | -34 | 17% | 3%
CC[C@]1(C(=O)OC)[C@H]2C(=O)N(C)C(=O)[C@H]2[C@H]2CN=C(SC)N21 | . | . | -4 | . | .
O=C1CCC([N+](=O)[O-])C(c2ccc(C(F)(F)F)cc2)N1 (stereo not drawn) | . | . | -11 | . | .
CCN(CC)C(=O)c1c2c(nc3ccccc13)-c1ccccc1CC2 | ? | 7.4µM* | 8 | -15% | -6%
CCCc1nc2cc3c(cc2[nH]1)n(C)c(=O)n3C | -23% | -12% | 22 | 22µM* | ?
CC(C)CSCC1OC(n2cnc3c(N)nccc32)C(O)C1O (stereo not drawn) | . | . | -15 | . | .
Cc1ccc(S(=O)(=O)N(C)C)cc1NC(=S)NC(=O)C12CC3CC(CC(C3)C1)C2 | ? | ? | -63* | -14% | -5%
NS(=O)(=O)c1ccc(CNC(=S)Nc2cc(S(=O)(=O)N3CCOCC3)ccc2Cl)cc1 | . | . | 10 | . | .
Cc1ccc(-c2ccc([C@H]3[C@H]4C=CC[C@@H](C)[C@@H]4C(=O)N3Cc3ccccc3)c(F)c2)cc1 | 10µM* | 12µM* | -11 | -33% | 1%
CSc1nc2ccccc2n1CC(=O)Nc1c(C)n(C)n(-c2ccccc2)c1=O | 10µM* | 13% | 9 | 9% | 4%
SMILES | Pf growth 96h | Pf growth 48h | HCMV antiviral | Sm TGR block | FBPA Giardia inh
COc1ccc2c(c1)OC(C)(C)C(c1ccccc1)C2c1ccc(OCCN2CCCC2)cc1 (stereo not drawn) | 3µM* | 1.7µM* | . | . | .
CC1=NN(c2ccc(C)cc2)C(=O)/C1=C\C=C\c1ccccc1 | ? | 13µM* | -81* | -8% | -1%
C=CCc1cc(Cl)ccc1OCCOCCNC(C)CC (stereo not drawn) | ? | ? | -11 | 9% | ?
COc1ccc(-n2cc(C(=O)c3cc4ccccc4oc3=O)c(C(C)=O)n2)cc1 | . | 23% | -67* | -26% | -19%
CCN1CCN(c2cc3c(cc2F)c(=O)c(S(=O)(=O)c2ccc(OC)cc2)cn3CC)CC1 | . | . | -13 | -4% | .
COc1ccc(CC(=O)N/N=C(/C)CC(=O)N(C)c2ccccc2)cc1 | 56% | 13% | -20 | 6% | .
CC(CCc1ccccc1)NC(=O)c1ccc(-n2cncn2)c([N+](=O)[O-])c1 (stereo not drawn) | 3% | -23% | -22 | 5% | .
CCOc1ccccc1-n1c(N)c(C(N)=O)sc1=S | 1.7µM* | 28% | -63* | -2% | 1%
COc1cc(OC)cc(-c2c(C#Cc3ccsc3)c3cc(-c4ccc(C(N)=O)cc4)ccc3n2C)c1 | 1µM* | 1.3µM* | 22 | 28µM* | .
Cc1cc(C)nc(N/C(=N\S(=O)(=O)Cc2ccccc2)Nc2ccccc2Br)n1 | -1% | ? | ? | -8% | 1%
Cc1oc(-c2cccc(Cl)c2)nc1CN1CCC(C(=O)NCCCN2CCCC2=O)CC1 | 12µM* | . | -13 | 4% | 0%
COc1cccc(S(=O)(=O)N(C)C[C@H]2OCc3cnnn3CCCC(=O)N([C@@H](C)CO)C[C@H]2C)c1 | . | . | -25 | . | .
COc1cc2c(cc1OC)CN(c1ccc3ccccc3n1)CC2 | ? | 12µM* | -5 | -18% | -30%
COc1ccc(C)cc1S(=O)(=O)n1cnc2ccccc21 | 6% | 16% | 19 | 11% | 2%
Cc1ncc(C[n+]2csc(CCOC(=O)C34CC5CC(CC(C5)C3)C4)c2C)c(N)n1 | 9% | -3% | -23 | -29%[57.1 µM] | -11%
Cc1nn(C)c(C)c1CN(C)C(=O)c1cc2nc(-c3ccco3)cc(C(F)(F)F)n2n1 | ? | ? | -8 | 13µM* | -3%
COc1ccc(NC(=O)Cn2ccn(-c3ccc(F)c(F)c3)c(=O)c2=O)cc1Cl | . | . | 46 | -3% | .
COC(=O)CSc1nc(C(C)C)nc2ccccc12 | -2% | -1% | 14 | -20% | 7%
COc1ccc(C(=O)COC(=O)CN2C(=O)C3C4C=CC(C5CC45)C3C2=O)cc1 (stereo not drawn) | 5% | 8% | 27 | 3% | -1%
CCc1ccc(-c2cn3nc(C)c(C)nc3n2)cc1 | 90% | 31% | -87* | -18% | 5%
CCOc1ccc(N2C(=O)CC(SCc3nc4ccccc4[nH]3)C2=O)cc1 (stereo not drawn) | ? | ? | 10 | 45µM* | -17%
